The entries come from a sample that favours hits as a whole.
TDP1 cell CPT – growth inhibition of DT40 Tdp1-/-;hTDP1 cells with camptothecin (screen for TDP1 inhibitors) | 420,000 tested, 12% active | chicken DT40 Tdp1-/-;hTDP1 cells + 20 nM CPT, ATP luminescence, 48 h | Potency, µM (top dose mostly 46.2 µM), for inactives: at the top dose activity change, negative = growth inhibition, usual class: inhibitors | AID 686979; also: potency is read from the fitted curve at half-maximal effect; nearly all actives have a fitted effect of over 55% in size
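Chicken DT40 Tdp1-/- cells stably complemented with human TDP1 were seeded at 400 cells/well in medium containing 20 nM camptothecin, exposed to pin-transferred compounds, and grown at 37 °C for at least 48 hr. Viability was read as ATP luminescence.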
HT1080 IDH1KD tx – kills HT-1080 cells with IDH1 knockdown; HT-1080 IDH1 knockdown viability, ATP luminescence, 48 h; Potency, µM (doses to about 46.1 µM), for the others: at the top dose activity, negative = toxicity, usual class: cytotoxic; 360,000 tested, 2% active;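 also: potency is read from the fitted curve at half-maximal effect; 0% = DMSO wells and -100% = cell-free medium wells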
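Cytotoxicity counter-line: IDH1KD HT-1080, 48 h, CellTiter-Glo. Curves classed by r2, magnitude and activity.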
12-LOX inh – ALOX12 (human) lipoxygenase inhibition. purified 12hLO, xylenol orange hydroperoxide absorbance. Potency, µM (doses to about 108 µM), inactives show top-dose activity change, negative = inhibition, actives largely listed as inhibitors. 580,000 tested, 1.1% active. AID 1671190; also: potency is read from the fitted curve at half-maximal effect
Target sequence (P18054 whole entry, looked up): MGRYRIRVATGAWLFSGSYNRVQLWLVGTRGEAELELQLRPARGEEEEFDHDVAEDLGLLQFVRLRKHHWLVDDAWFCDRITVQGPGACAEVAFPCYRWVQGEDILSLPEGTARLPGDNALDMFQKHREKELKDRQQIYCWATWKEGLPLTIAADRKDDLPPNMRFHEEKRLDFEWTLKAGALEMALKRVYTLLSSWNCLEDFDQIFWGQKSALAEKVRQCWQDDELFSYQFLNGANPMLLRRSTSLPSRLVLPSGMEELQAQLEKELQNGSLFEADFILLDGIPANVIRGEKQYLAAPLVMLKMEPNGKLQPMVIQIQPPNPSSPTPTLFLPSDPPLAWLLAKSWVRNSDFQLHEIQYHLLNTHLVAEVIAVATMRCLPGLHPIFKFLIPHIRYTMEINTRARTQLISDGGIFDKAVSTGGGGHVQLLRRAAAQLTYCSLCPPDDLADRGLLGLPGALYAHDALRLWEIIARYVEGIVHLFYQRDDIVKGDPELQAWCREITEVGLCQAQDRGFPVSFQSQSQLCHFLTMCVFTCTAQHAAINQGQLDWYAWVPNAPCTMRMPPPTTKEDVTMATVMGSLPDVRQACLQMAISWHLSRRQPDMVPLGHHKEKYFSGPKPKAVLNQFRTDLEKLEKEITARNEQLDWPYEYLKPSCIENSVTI
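Purified human 12hLO (150 nM final) in 25 mM Hepes, 0.01% Triton X-100, pH 7.0 was preincubated 15 min at room temperature with compound. Then 40 uM arachidonic acid was added, 30 min. Hydroperoxide was read by Fe-XO absorbance ratio 573/405 nm.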
TDP1 cell noCPT – qHTS for Inhibitors of human tyrosyl-DNA phosphodiesterase 1 (TDP1): qHTS in cells in absence of CPT; DT40 Tdp1-/- hTDP1 cells, no CPT, ATP luminescence, 48 h; Potency, µM (doses to about 46.2 µM), inactives show top-dose activity change, negative = growth inhibition, actives largely listed as inhibitors; 420,000 tested, 15% active; AID 686978, 2013; also: potency is read from the fitted curve at half-maximal effect; nearly all actives have a fitted effect of over 55% in size
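Luminescent ATP content (CellTiter-Glo) served as the growth readout. Knockout chicken DT40 cells expressing human TDP1 were exposed to compounds without camptothecin for a minimum 48 hr at 37 °C.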
HT1080NT lethal – kills 2HG-producing HT-1080-NT fibrosarcoma cells; HT-1080-NT fibrosarcoma viability, CellTiter-Glo ATP luminescence, 48 h; Potency, µM (highest dose often 46.1 µM), for the others: at the top dose activity, negative = less viability, hits mostly cytotoxic; 360,000 tested, 1.6% active;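 also: NT is the 2HG producing partner of a matched IDH1 knockdown line; potency is read from the fitted curve at half-maximal effect; 0% = DMSO-treated cells and -100% = media-only wells without cells; nearly all actives have a fitted effect of over 55% in size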
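HT-1080-NT; 750 cells/well; 5% FBS RPMI; 48 h compound, 37 degrees C; CellTiter-Glo luminescence; curve fitting and curve-class assignment.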
IL1B secr inh – blocks inflammasome-driven IL-1 beta release. THP-1 LPS/ATP IL-1B secretion, AlphaLISA, 16 h; active compounds read low. activity change, % at 57.5 µM. 360,000 tested, 4.7% active. AID 743279; in the data active = activity change below about -50%; inconclusive = mostly about -30% to -49%
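Secreted IL-1B measured by AlphaLISA bead assay after 16 h compound exposure of THP-1 cells; compounds (final up to 57.5 uM) added 1 h before LPS (250 ng/mL) and ATP (1.25 mM) stimulation; lower signal means less secretion.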
The depositor's hits bear a star; ! = a repeat was not active; [ ] = remark or other dose. Unless noted, calls follow the shape of the dose curve; as a rule, active = well fitted curve in the direction sought with a large enough effect; inconclusive = small, poorly fitted or top-dose-only effect, or another doubt; inactive = no such curve, though single readings can be large; an effect the other way counts as inactive or inconclusive. Unless noted, % is scaled to controls: 0 for no effect and ±100 for the full control effect.

`COc1cc(C(=S)N2CCCC2)cc(Cl)c1OCC(=O)Nc1ccc(C)cc1C` gave TDP1 cell CPT 13µM*, HT1080 IDH1KD tx -13%, 12-LOX inh inconclusive, TDP1 cell noCPT inconclusive, HT1080NT lethal -17% and IL1B secr inh -16.
`Cc1cccc(N2CCN(C3=NC(=O)/C(=C\c4cn[nH]c4-c4ccccc4)S3)CC2)c1` gave TDP1 cell CPT 6.5µM*, HT1080 IDH1KD tx -27%, 12-LOX inh -11%, TDP1 cell noCPT 2.1µM*, HT1080NT lethal -18% and IL1B secr inh 5.
COc1ccc(C)cc1NC(=O)COC(=O)c1c(-c2ccccc2)noc1C was read as TDP1 cell CPT 23µM*, HT1080 IDH1KD tx -8%, 12-LOX inh inconclusive, TDP1 cell noCPT 23µM*, HT1080NT lethal -3% and IL1B secr inh inconclusive.
`N=c1sccn1CC(=O)Nc1ccccc1Oc1ccccc1` gave TDP1 cell CPT -1%, HT1080 IDH1KD tx -5%, 12-LOX inh 2%, TDP1 cell noCPT -10%, HT1080NT lethal -7% and IL1B secr inh -29.
`CC(C)CN1CCN(C(=O)CCC2CCN(c3cc(NC4CC4)ncn3)CC2)CC1` gave 12-LOX inh 53%.
Screening CN1CCC(NC(=O)c2n[nH]c3c2CN(C(=O)c2cccc(F)c2)CC3)CC1 returned 12-LOX inh 7%.
COC(=O)C1C(=O)C2=C(CC1C)NC(C)=C(C(=O)OCc1ccc(OC)cc1)C2c1ccc(C)o1 (configuration not stated) was read as TDP1 cell CPT inconclusive, HT1080 IDH1KD tx -18%, 12-LOX inh -8%, TDP1 cell noCPT 10µM*, HT1080NT lethal -4% and IL1B secr inh -21.
CCN(CC)CCCNC(=O)c1cc2c(=O)n(CC)c3ccccc3c2s1 was read as TDP1 cell CPT inconclusive, HT1080 IDH1KD tx inconclusive, 12-LOX inh -22%, TDP1 cell noCPT inconclusive, HT1080NT lethal inconclusive and IL1B secr inh -57*.
`O=C(N/N=C/c1ccco1)c1cc(C2CC2)nc2ccccc12` gave 12-LOX inh -3%.
Screening O=C(CNc1ccc2ccccc2c1)N/N=C/c1ccc(C(=O)O)cc1 returned TDP1 cell CPT -2%, HT1080 IDH1KD tx -4%, 12-LOX inh 1%, TDP1 cell noCPT 2%, HT1080NT lethal 1% and IL1B secr inh -2.
For CCC(C)(C)N1CC(=O)N(Cc2ccccc2)C(c2ccc(OC)cc2)C1=O (configuration not stated) the results were TDP1 cell CPT 9.2µM*, HT1080 IDH1KD tx 2%, 12-LOX inh 0%, TDP1 cell noCPT 18µM*, HT1080NT lethal 1% and IL1B secr inh -8.
`Cc1nn(-c2ccccc2)c(C)c1C(=O)OCC(=O)NC12CC3CC(CC(C3)C1)C2` gave TDP1 cell CPT inconclusive, HT1080 IDH1KD tx -28%, 12-LOX inh inconclusive, TDP1 cell noCPT 23µM*, HT1080NT lethal 2%[9.24 µM] and IL1B secr inh -30.
For Cc1onc(C(=O)N2CCC(CCOc3ccc(F)cc3)C2)c1Cn1cc(Cl)cn1 (configuration not stated) the results were 12-LOX inh 0%.
Screening CCc1cccc(C)c1NC(=O)CCCn1c(=O)c2cccn2c2cccnc21 returned TDP1 cell CPT 23µM*!, HT1080 IDH1KD tx 19%, 12-LOX inh 7%, TDP1 cell noCPT inconclusive, HT1080NT lethal 8% and IL1B secr inh -8.
For COC(=O)N1CCC2(C1)OC(=O)Nc1cnccc12 (configuration not stated) the results were 12-LOX inh 50%[176 µM].
Screening O=[N+]([O-])c1ccc(Nc2nc(N/N=C/c3cccc(F)c3)nc(N3CCCC3)n2)cc1 returned TDP1 cell CPT 6.5µM*, HT1080 IDH1KD tx -12%, 12-LOX inh inconclusive, TDP1 cell noCPT 8.2µM*, HT1080NT lethal -10% and IL1B secr inh inconclusive.
O=C(Nc1nccs1)c1ccccn1 was read as TDP1 cell CPT inconclusive, HT1080 IDH1KD tx -4%, 12-LOX inh 2%, TDP1 cell noCPT 3%, HT1080NT lethal 3% and IL1B secr inh -10.
Screening CCN1CCN(C(=O)c2ccc3c(c2)N(Cc2cc(C)ccc2C)C(=O)c2ccccc2S3=O)CC1 (configuration not stated) returned TDP1 cell CPT 18µM*, 12-LOX inh -5% and TDP1 cell noCPT 16µM*.
Cc1ccc(C)c(CN2C(=O)c3ccccc3S(=O)c3ccc(C(=O)NCCc4ccc(Cl)cc4)cc32)c1 (configuration not stated) was read as TDP1 cell CPT 13µM*, 12-LOX inh -27% and TDP1 cell noCPT 7.3µM*.
Screening CN(C(=O)c1ccc(NC(=O)Cc2cccc(NC(=O)C3CCCN(C(=O)CCc4ccccc4)C3)c2)cc1)C1CC1 (configuration not stated) returned TDP1 cell CPT inconclusive, HT1080 IDH1KD tx -6%, 12-LOX inh 0%, TDP1 cell noCPT inconclusive, HT1080NT lethal 0% and IL1B secr inh 8.
For O=C1CSC(=Nc2ccccc2Cl)N1 the results were TDP1 cell CPT -12%, HT1080 IDH1KD tx 0%, 12-LOX inh -14%, TDP1 cell noCPT -7%, HT1080NT lethal 5% and IL1B secr inh 3.
For CC(Nc1nc(-c2ccc3c(c2)NC(=O)CO3)cs1)c1ccccc1 (configuration not stated) the results were TDP1 cell CPT 18µM*, HT1080 IDH1KD tx inconclusive, 12-LOX inh inconclusive, TDP1 cell noCPT 26µM*, HT1080NT lethal inconclusive and IL1B secr inh inconclusive.
`Clc1ccc(-c2nc3ccccn3c2CN2CCCCC2)cc1` gave TDP1 cell CPT inconclusive, HT1080 IDH1KD tx -1%, 12-LOX inh -4%, TDP1 cell noCPT inconclusive, HT1080NT lethal 0% and IL1B secr inh 5.
`Cc1ccc(-n2c(-c3cccc(C)c3)nc3c(cnn3-c3ccccc3)c2=O)cc1` gave TDP1 cell CPT inconclusive, 12-LOX inh -26% and TDP1 cell noCPT inconclusive.
For CN1CCN(S(=O)(=O)c2cccc(C(=O)N(Cc3ccccc3)c3ccccc3)c2)CC1 the results were TDP1 cell CPT inconclusive, HT1080 IDH1KD tx 1%, 12-LOX inh 202%, TDP1 cell noCPT inconclusive, HT1080NT lethal 1% and IL1B secr inh 4.
O=C1CS(=O)(=O)N(Cc2ccccc2F)c2ccc(Br)cc21 was read as TDP1 cell CPT -5%, HT1080 IDH1KD tx -1%, 12-LOX inh inconclusive, TDP1 cell noCPT -16%, HT1080NT lethal inconclusive and IL1B secr inh 21.
Screening O=C(O)CN1C(=O)/C(=C\c2cccc(OCc3ccccc3F)c2)SC1=S returned TDP1 cell CPT 1%, HT1080 IDH1KD tx -21%, 12-LOX inh 40µM*, TDP1 cell noCPT -1%, HT1080NT lethal -25% and IL1B secr inh -10.
For O=C1CCCCCC1Sc1nccc(C(F)(F)F)n1 (configuration not stated) the results were 12-LOX inh -47%.
CC(CC(=O)Nc1ccc2c(c1)c(=O)n(C)n2Cc1ccc(F)cc1)C(F)(F)F (configuration not stated) was read as TDP1 cell CPT inconclusive, HT1080 IDH1KD tx 0%, 12-LOX inh 8%, TDP1 cell noCPT inconclusive, HT1080NT lethal 4% and IL1B secr inh -2.
Screening Cc1cc(C)n(-c2nc(C)c(C)c(=O)n2CC(=O)Nc2ccc([N+](=O)[O-])cc2)n1 returned TDP1 cell CPT inconclusive, 12-LOX inh -18% and TDP1 cell noCPT 21µM*.
Screening Cc1cc(C(=O)N2CCC3(CC2)CC(N2CCN(c4ccccn4)CC2)CCO3)n[nH]1 (configuration not stated) returned 12-LOX inh 71%.

Screens deposited in PubChem BioAssay by National Center for Advancing Translational Sciences (NCATS).
